{
  "source": "PubChem BioAssay",
  "key": {"[1]": {"target": "Nuclear receptor coactivator 3 (Homo sapiens) (UniProt Q9Y6Q9)", "sequence (Q9Y6Q9 whole entry, looked up, the tested form may be a part)": "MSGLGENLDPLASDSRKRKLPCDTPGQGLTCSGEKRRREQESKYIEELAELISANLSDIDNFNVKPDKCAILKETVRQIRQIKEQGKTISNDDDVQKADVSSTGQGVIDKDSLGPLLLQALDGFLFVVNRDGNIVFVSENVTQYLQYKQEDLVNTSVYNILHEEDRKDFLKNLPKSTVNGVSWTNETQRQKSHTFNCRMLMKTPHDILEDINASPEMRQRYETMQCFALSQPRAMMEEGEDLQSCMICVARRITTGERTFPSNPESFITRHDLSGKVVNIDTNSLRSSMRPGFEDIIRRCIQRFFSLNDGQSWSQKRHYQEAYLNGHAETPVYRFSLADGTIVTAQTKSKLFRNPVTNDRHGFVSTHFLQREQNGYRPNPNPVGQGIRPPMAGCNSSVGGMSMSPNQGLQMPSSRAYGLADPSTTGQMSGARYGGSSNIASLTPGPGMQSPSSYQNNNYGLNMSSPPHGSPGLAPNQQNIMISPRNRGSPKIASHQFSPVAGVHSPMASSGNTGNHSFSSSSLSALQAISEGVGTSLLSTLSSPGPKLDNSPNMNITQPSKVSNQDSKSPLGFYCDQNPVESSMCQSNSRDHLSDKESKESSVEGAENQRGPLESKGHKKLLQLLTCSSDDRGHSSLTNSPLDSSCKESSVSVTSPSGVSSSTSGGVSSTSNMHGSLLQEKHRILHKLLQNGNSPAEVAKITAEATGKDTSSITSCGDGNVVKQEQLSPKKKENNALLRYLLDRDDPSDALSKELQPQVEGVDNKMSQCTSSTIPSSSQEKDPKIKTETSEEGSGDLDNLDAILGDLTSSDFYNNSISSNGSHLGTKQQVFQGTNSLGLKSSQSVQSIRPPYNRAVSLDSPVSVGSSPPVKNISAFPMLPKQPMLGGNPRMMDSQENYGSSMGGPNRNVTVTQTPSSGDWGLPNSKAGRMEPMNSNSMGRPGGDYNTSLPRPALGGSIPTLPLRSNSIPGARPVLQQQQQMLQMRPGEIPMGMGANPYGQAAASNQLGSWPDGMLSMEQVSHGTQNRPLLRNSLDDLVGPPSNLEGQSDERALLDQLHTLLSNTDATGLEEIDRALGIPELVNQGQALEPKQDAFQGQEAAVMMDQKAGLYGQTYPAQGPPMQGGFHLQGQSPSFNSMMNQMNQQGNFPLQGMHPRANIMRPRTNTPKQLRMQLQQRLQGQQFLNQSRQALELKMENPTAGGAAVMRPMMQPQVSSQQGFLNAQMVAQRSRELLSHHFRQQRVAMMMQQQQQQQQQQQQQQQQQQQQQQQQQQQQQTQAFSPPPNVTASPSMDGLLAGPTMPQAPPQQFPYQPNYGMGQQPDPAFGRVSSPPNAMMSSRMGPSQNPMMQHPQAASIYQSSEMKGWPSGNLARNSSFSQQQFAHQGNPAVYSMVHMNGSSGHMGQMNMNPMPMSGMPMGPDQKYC", "assay": "SRC3 coactivator transcriptional activity inhibitors, confirmation, cell-based, luminescence, quadruplicate (AID 588792;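 active = mean inhibition over 43.08%, the solvent-only control mean plus 3 SD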;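 note: 0% = DMSO treated cells and 100% = gossypol at 36 µM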)", "details": "HEK293 GAL4-SRC3 luciferase reporter, at 3.6 µM, hits give high values"}, "[2]": {"tested_on": "transactivating tegument protein VP16 (Human herpesvirus 1), Gal4-VP16 luciferase reporter", "assay": "VP16 transactivation inhibitors, counter-screen for SRC3 inhibitor project, cell-based, luminescence, high throughput (AID 588794; in the data active = inhibition above about 30%)", "details": "mammalian cells, VP16-driven luciferase reporter luminescence; at 3.6 µM; hits give high values"}, "[3]": {"target": "Nuclear receptor coactivator 1 (Homo sapiens) (UniProt Q15788)", "sequence (Q15788 whole entry, looked up, the tested form may be a part)": "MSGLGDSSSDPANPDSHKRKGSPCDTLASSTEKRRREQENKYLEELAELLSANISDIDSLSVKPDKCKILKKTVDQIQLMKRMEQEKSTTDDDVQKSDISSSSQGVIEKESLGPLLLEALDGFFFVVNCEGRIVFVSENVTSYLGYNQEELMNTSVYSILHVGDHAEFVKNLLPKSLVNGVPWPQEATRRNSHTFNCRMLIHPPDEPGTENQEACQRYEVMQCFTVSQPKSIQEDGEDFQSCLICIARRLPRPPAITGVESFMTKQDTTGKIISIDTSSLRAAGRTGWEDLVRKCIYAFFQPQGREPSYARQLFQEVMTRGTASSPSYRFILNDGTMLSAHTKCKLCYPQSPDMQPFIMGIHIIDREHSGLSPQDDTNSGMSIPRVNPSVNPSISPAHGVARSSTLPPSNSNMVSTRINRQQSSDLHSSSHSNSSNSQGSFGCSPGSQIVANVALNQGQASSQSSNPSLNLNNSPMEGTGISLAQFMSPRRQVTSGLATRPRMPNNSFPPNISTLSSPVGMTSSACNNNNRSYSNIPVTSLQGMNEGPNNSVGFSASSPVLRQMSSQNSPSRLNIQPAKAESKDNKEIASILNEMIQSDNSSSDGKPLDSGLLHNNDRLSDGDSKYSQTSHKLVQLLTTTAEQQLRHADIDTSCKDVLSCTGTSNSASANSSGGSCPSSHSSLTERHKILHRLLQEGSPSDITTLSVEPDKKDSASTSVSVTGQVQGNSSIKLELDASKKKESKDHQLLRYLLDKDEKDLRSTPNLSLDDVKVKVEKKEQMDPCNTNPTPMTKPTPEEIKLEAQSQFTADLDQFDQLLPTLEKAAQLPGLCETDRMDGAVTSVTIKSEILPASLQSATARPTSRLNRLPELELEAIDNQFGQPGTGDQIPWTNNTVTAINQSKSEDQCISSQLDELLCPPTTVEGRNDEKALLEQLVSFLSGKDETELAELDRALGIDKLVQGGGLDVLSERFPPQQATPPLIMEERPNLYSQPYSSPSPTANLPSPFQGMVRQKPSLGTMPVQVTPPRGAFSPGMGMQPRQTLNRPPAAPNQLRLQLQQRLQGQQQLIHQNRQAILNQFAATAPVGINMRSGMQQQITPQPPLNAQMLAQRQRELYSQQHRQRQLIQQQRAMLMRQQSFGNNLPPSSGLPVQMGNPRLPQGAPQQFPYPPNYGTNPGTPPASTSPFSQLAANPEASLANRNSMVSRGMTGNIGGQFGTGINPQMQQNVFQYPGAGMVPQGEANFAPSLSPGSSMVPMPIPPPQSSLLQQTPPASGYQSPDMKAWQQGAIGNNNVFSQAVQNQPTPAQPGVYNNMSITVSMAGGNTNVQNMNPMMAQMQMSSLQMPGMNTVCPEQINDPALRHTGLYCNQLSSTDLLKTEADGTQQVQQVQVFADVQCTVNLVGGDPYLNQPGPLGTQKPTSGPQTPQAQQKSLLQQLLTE", "assay": "SRC1 coactivator transcriptional activity inhibitors, confirmation, cell-based, luminescence, quadruplicate (AID 588820);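 note: 0% = DMSO wells and 100% = gossypol 36 µM treated wells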", "details": "HEK293 GAL4-SRC1 luciferase reporter, at 3.6 µM, hits give high values"}, "[4]": {"assay": "VP16 transactivation inhibitors, counter-screen for SRC1 inhibitor project, cell-based, luminescence, high throughput (AID 588824; in the data active = inhibition above about 25%)", "details": "cell-based VP16 transactivation luciferase luminescence; at 3.6 µM; hits give high values"}},
  "note": "Values without a mark were called inactive. Activity calls are given as the source filed them.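 Rule for the calls, unless noted: active = mean inhibition above 46.68%, the untreated control wells mean plus 3 SD; inactive = the rest.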",
  "data": [
    {"smiles": "COc1cc(-c2cc3nc4ccccc4n3c(N)c2C#N)cc(OC)c1OC", "values": [
      {"measurement": "inhibition", "setting": "[1]", "value": 14.5, "unit": "%"},
      {"measurement": "inhibition", "setting": "[2]", "value": -16.8, "unit": "%"},
      {"measurement": "inhibition", "setting": "[3]", "value": -42.6, "unit": "%"},
      {"measurement": "inhibition", "setting": "[4]", "value": -12.8, "unit": "%"}
    ]},
    {"smiles": "Cc1cccc(/C=N/Nc2ccc3ccccc3n2)c1", "values": [
      {"measurement": "inhibition", "setting": "[1]", "value": 16.1, "unit": "%"},
      {"measurement": "inhibition", "setting": "[2]", "value": -21.2, "unit": "%"},
      {"measurement": "inhibition", "setting": "[3]", "value": -80.5, "unit": "%"},
      {"measurement": "inhibition", "setting": "[4]", "value": -55, "unit": "%"}
    ]},
    {"smiles": "COc1ccc(Cc2noc(CN3CCN(c4ccc(Cl)cn4)CC3)n2)cc1OC", "values": [
      {"measurement": "inhibition", "setting": "[1]", "value": 14.7, "unit": "%"},
      {"measurement": "inhibition", "setting": "[2]", "value": 21.5, "unit": "%"},
      {"measurement": "inhibition", "setting": "[3]", "value": 6.4, "unit": "%"},
      {"measurement": "inhibition", "setting": "[4]", "value": "33% (active)"}
    ]},
    {"smiles": "COc1ccc(NS(=O)(=O)c2ccc(NC(=O)c3ccc(N(C)S(C)(=O)=O)cc3)cc2)c(OC)c1", "values": [
      {"measurement": "inhibition", "setting": "[1]", "value": 12.3, "unit": "%"},
      {"measurement": "inhibition", "setting": "[2]", "value": "37% (active)"},
      {"measurement": "inhibition", "setting": "[3]", "value": -6.59, "unit": "%"},
      {"measurement": "inhibition", "setting": "[4]", "value": "36.6% (active)"}
    ]},
    {"smiles": "CC1=C(C(=O)OCc2ccc3c(c2)OCO3)C(c2ccccc2)NC(=O)N1", "note": "(stereo not drawn)", "values": [
      {"measurement": "inhibition", "setting": "[1]", "value": "78.7% (active)"},
      {"measurement": "inhibition", "setting": "[2]", "value": "59.2% (active)"},
      {"measurement": "inhibition", "setting": "[3]", "value": "68.9% (active)"},
      {"measurement": "inhibition", "setting": "[4]", "value": "61.8% (active)"}
    ]},
    {"smiles": "CCCc1c(C)nc2ccccc2c1SCCC#N", "values": [
      {"measurement": "inhibition", "setting": "[1]", "value": 29.6, "unit": "%"},
      {"measurement": "inhibition", "setting": "[2]", "value": 29, "unit": "%"},
      {"measurement": "inhibition", "setting": "[3]", "value": 39.6, "unit": "%"},
      {"measurement": "inhibition", "setting": "[4]", "value": "25.5% (active)"}
    ]},
    {"smiles": "CCOC(=O)CC(=O)CSc1nccc(-c2cccnc2)n1", "values": [
      {"measurement": "inhibition", "setting": "[1]", "value": 37.5, "unit": "%"},
      {"measurement": "inhibition", "setting": "[2]", "value": 15.3, "unit": "%"},
      {"measurement": "inhibition", "setting": "[3]", "value": 16.4, "unit": "%"},
      {"measurement": "inhibition", "setting": "[4]", "value": 10.1, "unit": "%"}
    ]}
  ]
}
